# Cy5 interf NS3h: Cy5 fluorescence quenchers or enhancers, artefact control for HCV NS3 helicase inhibitor project, biochemical, ChemBridge library, Cy5 readout | hit rate 6% among 16,000 | fluorescence interference ratio at 100 µM | Cy5-dT15 DNA with NS3h, fluorescence interference; actives lie on both sides; signal over control mean, under 1 quenches;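 active = compound fluorescence over control fluorescence at most 0.8, a quencher, or at least a set upper limit, an enhancer; inactive = ratio between 0.8 and the set upper limit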
# HCV NS3h FP: HCV NS3 helicase inhibitors, primary screen, biochemical, fluorescence polarization, ChemBridge library; Hepatitis C virus NS3 helicase; NS3h Cy5-dT15 DNA binding; inhibition, % at 100 µM; hit rate 1.6% among 16,000; AID 687043, 2013;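 active = inhibition above the average over every tested compound plus 3 SD, cut at about 40% in these data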
# NS3h confirm: HCV NS3 helicase inhibitors, retest, confirmation, biochemical, fluorescence polarization, ChemBridge library; hit rate 20% among 240; NS3h binding to Cy5-dT15 DNA; AID 720485, 2013; inhibition, % at 100 µM; shares compounds with HCV NS3h FP;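 active = percent inhibition of 50% or more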
# SSB-DNA FP CB: E. coli SSB-DNA binding inhibitors, counter-screen for HCV NS3 helicase inhibitor project, biochemical, fluorescence polarization, selected ChemBridge compounds; shares compounds with HCV NS3h FP; E. coli SSB binding Cy5-dT15; inhibition, % at 100 µM; hit rate 40% among 240; AID 720486, 2013;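 active = inhibition of at least 50%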;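 note: displacers lower Cy5 polarization so higher inhibition means more SSB displaced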
# Target sequence (P0AGE0 whole entry, looked up): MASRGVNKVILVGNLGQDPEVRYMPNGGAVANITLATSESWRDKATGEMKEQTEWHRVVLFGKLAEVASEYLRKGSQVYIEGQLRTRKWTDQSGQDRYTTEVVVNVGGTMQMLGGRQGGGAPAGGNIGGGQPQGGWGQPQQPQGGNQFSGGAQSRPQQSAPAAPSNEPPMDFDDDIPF
# Cy5 SSB interf: Cy5 fluorescence interference with SSB-bound oligo, artefact control for HCV NS3 helicase inhibitor project, biochemical, E. coli SSB, selected ChemBridge compounds; shares compounds with HCV NS3h FP; Cy5-dT15/E. coli SSB fluorescence interference; actives lie on both sides; fluorescence interference ratio at 100 µM; hit rate 8% among 240; AID 720487, 2013;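 active = fluorescence interference ratio at or above 1.2, signal boosting, or at or below 0.8, signal quenching; inactive = ratio between 0.8 and 1.2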;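 note: ratio of compound well signal to mean negative control signal so 1 means no effect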
# Cy5 interf conf: Cy5-DNA-NS3h complex fluorescence interference, confirmation, artefact control for HCV NS3 helicase inhibitor project, biochemical, ChemBridge library; AID 720489, 2013; shares compounds with HCV NS3h FP; Cy5-dT15 DNA/NS3h fluorescence interference counterscreen; fluorescence interference ratio at 100 µM, hits read low; hit rate 44% among 240;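 active = fluorescence interference ratio at or below 0.8 quencher or at or above a set limitenhancer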;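 note: ratio of compound fluorescence to mean of negative controls so 1 means no interference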
# * = called active by the depositor; . = no result given. In the library only some 7.6% were active in any assay of this set; here they are far more common.
SMILES,Cy5 interf NS3h,HCV NS3h FP,NS3h confirm,SSB-DNA FP CB,Cy5 SSB interf,Cy5 interf conf
COc1ccc(S(=O)(=O)N(CC(=O)Nc2ccc(C(C)=O)cc2)c2ccc(C)cc2)cc1OC,0.91,10,.,.,.,.
Cc1ccc(C(=O)CSc2nc3ccccc3c(=O)n2-c2ccccc2)cc1,1,22,.,.,.,.
O=C1C=CC(=NS(=O)(=O)c2ccc(Cl)cc2)C=C1,0.96,19,.,.,.,.
Cc1ccc(N2C(=O)C(Cl)=C(N3CCOCC3)C2=O)c(C)c1,1.2,37,-4,-3,0.99,0.76*
CC(C)COc1ccc(C(=O)Nc2cccc3ccccc23)cc1,1.1,23,.,.,.,.
CCOC(=O)c1ccc(-c2ccc(/C=C3/C(=O)NC(=O)N(c4ccccc4)C3=O)o2)cc1,0.92,24,.,.,.,.
O=C1NC(=S)S/C1=C/c1ccc(-c2ccc([N+](=O)[O-])cc2Br)o1,0.99,32,.,.,.,.
COc1ccc(/C=N\n2cnnc2)cc1CSc1ccccn1,1,5,.,.,.,.
O=C1NC(=S)N(c2ccccc2)C(=O)/C1=C/c1ccc(-c2cccc(C(=O)O)c2)o1,1,83*,26,82*,0.84,0.79*
O=c1oc(-c2ccc(Cl)cc2Cl)nc2ccccc12,1.2,7,.,.,.,.
Cc1[nH]c2ccccc2c1C(=O)NS(=O)(=O)c1ccccc1Cl,1,3,.,.,.,.
O=C(c1ccccc1)N1CCN(C(=O)c2cnn3c2NC(c2ccc(Br)cc2)CC3C(F)(F)F)CC1 (stereo not drawn),1.1,17,.,.,.,.
Cc1cc2c(cc1C)N(C(=O)CSc1ncn[nH]1)C(C)(C)c1ssc(=S)c1-2,0.89,13,.,.,.,.
O=C(NC(=S)Nc1ccc2oc(-c3ccc(Cl)cc3)nc2c1)c1ccccc1,0.99,17,.,.,.,.
O=Cc1ccc(OCc2ccc([N+](=O)[O-])cc2)cc1,0.59*,49*,27,19,0.92,0.7*
CCOc1ccc(/C=N\N=C2\C(=O)Nc3ccccc32)cc1,0.96,-10,.,.,.,.
CC(=O)N(C)C1=C(Cl)C(=O)c2ccccc2C1=O,0.85,90*,85*,0,0.97,0.97
CC1=C(C(=O)OCc2ccccc2)C(c2sccc2C)NC(=S)N1 (stereo not drawn),0.97,17,.,.,.,.
COc1ccc(NC(=O)/C(C#N)=C\c2ccc(-c3ccc(C(=O)O)c(Cl)c3)o2)cc1,1.1,59*,7,16,0.88,0.75*
COc1ccccc1OCc1ccoc1C(=O)O,0.98,11,.,.,.,.
O=C1NC(=Nc2ccc(F)cc2)S/C1=C/c1ccccc1F,1.7*,112*,4,13,0.98,0.99
CCc1cccc(C)c1NS(=O)(=O)c1c(C)cc(C)cc1C,1,15,.,.,.,.
O=C(CC1S/C(=N/N=C\c2ccccc2)NC1=O)Nc1ccc(C(=O)O)cc1 (stereo not drawn),1.1,128*,53*,101*,0.87,0.78*
O=C(Nc1nnc(COc2ccc(C3CCCCC3)cc2)s1)c1cccc(Cl)c1,1,-2,.,.,.,.
Cc1ccc(C)n1-c1cc(C(=O)O)ccc1O,1.4*,96*,85*,104*,0.94,1
SMILES,Cy5 interf NS3h,HCV NS3h FP,NS3h confirm,SSB-DNA FP CB,Cy5 SSB interf,Cy5 interf conf
Cc1ccc(COc2ccccc2C=C2C(=O)NC(=S)NC2=O)cc1,0.95,19,.,.,.,.
C/C(=N\NC(=O)c1ccccc1)C1CC1,1.1,4,.,.,.,.
Cc1ccc(-n2c(=O)c3cc4c(=O)n(-c5ccc(C)c(C)c5)c(=O)c4c(C(=O)c4ccccc4)c3c2=O)cc1C,1.1,10,.,.,.,.
COc1ccc(C2NC(=O)NC(C)=C2C(=O)Nc2ccccc2OC)cc1 (stereo not drawn),0.96,1,.,.,.,.
O=C1/C(=C\c2ccc(N3N=C(c4ccccc4)CC3c3ccccc3)cc2)SC(=S)N1C1CCS(=O)(=O)C1 (stereo not drawn),1.2*,53*,29,32,1,0.87
O=C1NN(c2ccccc2)C(=O)/C1=C/c1ccc(-c2ccc(C(=O)O)cc2)o1,0.99,26,.,.,.,.
CC(C)CN(CC(C)C)C(=O)/C=C/c1ccccc1,1.1,4,.,.,.,.
Cc1ccc(C(=O)Oc2cccc(C3C4=C(CC(C)(C)CC4=O)NC4=C3C(=O)c3ccccc34)c2)cc1 (stereo not drawn),0.97,9,.,.,.,.
Cc1[nH]c2ccccc2c1/C=N\Nc1ccc([N+](=O)[O-])cc1,0.97,31,.,.,.,.
CC(=O)CC(=O)Nc1ccc(-c2ccc(NC(=O)CC(C)=O)c(C)c2)cc1C,1,-3,.,.,.,.
O=C(Nc1ccc(Cl)c(Cl)c1)c1ccc2c(c1)OCCO2,1.1,39,41,47,0.95,0.86
O=C1NN(c2ccccc2)C(=O)/C1=C/c1ccc(Br)o1,1,94*,52*,107*,0.88,0.79*
O=C(CCNc1ccc(F)cc1)c1cccs1,1.1,11,.,.,.,.
CC1=NN(c2ccc(C)cc2)C(=O)/C1=C\c1ccc2c(c1)OCO2,0.93,2,.,.,.,.
O=C1NC(=O)C(=Cc2cc(Br)ccc2OCc2cccc3ccccc23)C(=O)N1,0.86,48*,26,72*,0.87,0.91
Cc1cc(Cl)ccc1OCC(=O)Nc1ccc(Cl)cn1,1,11,.,.,.,.
c1nnc(Sc2nc(N3CCOCC3)nc(N3CCOCC3)n2)n1-c1nc(N2CCOCC2)nc(N2CCOCC2)n1,1,13,.,.,.,.
COc1cc(C=C2C(=O)NC(=O)NC2=O)cc([N+](=O)[O-])c1O,0.89,48*,34,60*,0.89,0.95
CCCCCCN1C(=O)C(O)=C(C(C)=O)C1c1cccc([N+](=O)[O-])c1 (stereo not drawn),1,-5,.,.,.,.
Cc1ccc(C)n1-c1ccc(CC(=O)O)cc1,1.1,85*,67*,96*,0.94,0.84
O=C1C=CC(=O)N1c1cccc(Cl)c1,1,55*,48,9,0.97,0.89
O=C1NC(=O)N(c2ccccc2Cl)C(=O)/C1=C\C=C\c1ccco1,1.2*,62*,51*,96*,1.2*,0.93
CCOc1ccc(C=C2C(=O)NC(=O)NC2=O)cc1OCC,1.1,18,.,.,.,.
C=CCOc1ccccc1C=C1C(=O)NC(=S)NC1=O,0.92,56*,40,107*,0.9,1
CCOC(=O)C(CCOc1ccc(Cl)cc1C)C(=O)OCC,0.98,2,.,.,.,.
O=C(/C=C/c1c[nH]c2ccccc12)c1ccc([N+](=O)[O-])cc1,0.99,43*,28,15,0.95,0.99
COc1ccc2occ(C(=O)c3ccccc3Cl)c(=O)c2c1,1,57*,26,8,0.99,0.88

# Source: PubChem BioAssay (Milwaukee Institute for Drug Discovery)
